Experiment in all cases: DAPPL (digital affinity profiling via proximity ligation, sequencing); 10 mM Tris-HCl pH 7.5, 50 mM NaCl, 1 mM DTT, 4% glycerol, room temperature, 30 min; GST-TFs on glutathione beads, 16-mer random dsDNA library, 0.1% formaldehyde crosslink after washing; high values mean tight binding
Assay [1] has as its target T1, FLI1 (Homo sapiens, UniProt Q01543 1-452).
T1 sequence: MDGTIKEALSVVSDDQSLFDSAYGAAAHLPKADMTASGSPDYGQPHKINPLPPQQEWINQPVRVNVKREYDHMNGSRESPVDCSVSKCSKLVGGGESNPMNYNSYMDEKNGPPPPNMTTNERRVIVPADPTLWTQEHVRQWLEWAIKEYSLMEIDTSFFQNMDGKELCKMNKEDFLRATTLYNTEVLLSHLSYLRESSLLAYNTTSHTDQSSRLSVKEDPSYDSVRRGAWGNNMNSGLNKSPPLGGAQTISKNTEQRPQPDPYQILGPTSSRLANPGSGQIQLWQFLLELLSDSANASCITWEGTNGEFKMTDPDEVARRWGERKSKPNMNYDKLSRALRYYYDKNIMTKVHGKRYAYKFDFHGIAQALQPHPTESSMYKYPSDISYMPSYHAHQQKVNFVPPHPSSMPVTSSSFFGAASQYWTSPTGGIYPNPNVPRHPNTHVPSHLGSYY
The note with it: protein: recombinant; tags: N-terminal GST; dsDNA, one strand shown. The essentials: (§1)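 A tag-only sample was pooled with DNA-barcoded human transcription factors that had been expressed in yeast as GST fusions and captured on glutathione beads. The pools were incubated for 30 min at room temperature with 200 nmole of a random double-stranded 16-mer DNA library in Tris/NaCl/DTT/glycerol buffer, then washed, crosslinked with 0.1% formaldehyde, proximity-ligated (BsaI/T4 ligase, 1 h, 37 °C), PCR-amplified and sequenced on an Illumina NextSeq500. Binding signal is each hexamer's read frequency for a factor divided by its frequency for the tag-only sample.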

The target of assay [2] is T2, ELK1 (Homo sapiens, UniProt P19419 1-428).
T2 sequence: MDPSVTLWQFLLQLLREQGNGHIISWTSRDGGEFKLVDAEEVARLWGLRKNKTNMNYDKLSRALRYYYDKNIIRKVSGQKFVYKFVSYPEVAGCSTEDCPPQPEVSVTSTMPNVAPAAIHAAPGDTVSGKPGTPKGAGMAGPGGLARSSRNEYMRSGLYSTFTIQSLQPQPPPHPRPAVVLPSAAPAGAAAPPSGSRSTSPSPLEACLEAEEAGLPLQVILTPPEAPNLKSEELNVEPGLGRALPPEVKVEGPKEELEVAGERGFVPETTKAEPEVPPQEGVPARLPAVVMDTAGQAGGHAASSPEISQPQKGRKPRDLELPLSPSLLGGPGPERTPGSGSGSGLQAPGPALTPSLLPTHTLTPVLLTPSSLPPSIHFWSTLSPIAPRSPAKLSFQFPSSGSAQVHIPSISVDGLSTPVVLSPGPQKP
Particulars: protein: recombinant; tags: N-terminal GST; dsDNA, one strand shown. The essentials: as §1

In assay [3] the target is T3, GABPA (Homo sapiens, UniProt Q06546 1-454).
T3 sequence: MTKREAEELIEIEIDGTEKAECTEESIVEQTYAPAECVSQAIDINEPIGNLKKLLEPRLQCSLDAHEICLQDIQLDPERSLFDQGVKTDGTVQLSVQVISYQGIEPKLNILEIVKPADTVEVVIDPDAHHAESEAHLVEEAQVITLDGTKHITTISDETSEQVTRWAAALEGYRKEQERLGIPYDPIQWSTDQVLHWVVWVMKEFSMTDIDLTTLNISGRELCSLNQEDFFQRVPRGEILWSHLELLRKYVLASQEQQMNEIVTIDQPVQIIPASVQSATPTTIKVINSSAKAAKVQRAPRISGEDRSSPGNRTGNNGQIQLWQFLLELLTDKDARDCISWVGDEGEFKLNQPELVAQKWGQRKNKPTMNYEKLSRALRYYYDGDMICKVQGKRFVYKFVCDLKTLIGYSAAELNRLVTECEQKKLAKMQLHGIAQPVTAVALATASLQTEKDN
Particulars: protein: recombinant; tags: N-terminal GST; dsDNA, one strand shown. The method in brief: as §1

The target in assay [4] is T4, ERG (Homo sapiens, UniProt P11308 1-479).
T4 sequence: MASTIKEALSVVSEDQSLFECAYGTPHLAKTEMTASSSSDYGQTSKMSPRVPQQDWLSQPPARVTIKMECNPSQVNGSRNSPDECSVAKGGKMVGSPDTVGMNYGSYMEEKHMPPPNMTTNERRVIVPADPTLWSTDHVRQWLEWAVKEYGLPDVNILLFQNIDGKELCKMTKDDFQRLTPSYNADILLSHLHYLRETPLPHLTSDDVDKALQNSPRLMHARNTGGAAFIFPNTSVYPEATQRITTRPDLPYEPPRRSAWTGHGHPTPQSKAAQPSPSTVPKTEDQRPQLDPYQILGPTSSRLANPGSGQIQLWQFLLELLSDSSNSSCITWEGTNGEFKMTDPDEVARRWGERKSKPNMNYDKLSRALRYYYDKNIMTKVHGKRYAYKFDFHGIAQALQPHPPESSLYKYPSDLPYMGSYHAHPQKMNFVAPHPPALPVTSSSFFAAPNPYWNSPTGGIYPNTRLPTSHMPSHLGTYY
The note with it: protein: recombinant; tags: N-terminal GST; dsDNA, one strand shown. The essentials:
as §1

For assay [5], the target named is ELF1 (Homo sapiens, UniProt P32519 1-619). The note with it: protein: recombinant; tags: N-terminal GST; dsDNA, one strand shown. The essentials:
as §1

The target of assay [6] is T5, EHF (Homo sapiens, UniProt Q9NZC4 1-300).
T5 sequence: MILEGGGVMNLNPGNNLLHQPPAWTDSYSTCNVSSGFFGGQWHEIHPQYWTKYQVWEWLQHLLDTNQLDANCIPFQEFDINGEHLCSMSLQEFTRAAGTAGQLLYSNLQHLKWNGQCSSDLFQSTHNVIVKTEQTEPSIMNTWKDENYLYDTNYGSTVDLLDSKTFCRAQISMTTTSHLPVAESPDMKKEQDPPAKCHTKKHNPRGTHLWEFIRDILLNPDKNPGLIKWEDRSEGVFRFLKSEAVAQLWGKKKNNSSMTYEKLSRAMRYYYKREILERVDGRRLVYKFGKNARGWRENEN
The note with it: protein: recombinant; tags: N-terminal GST; dsDNA, one strand shown. The method in brief: as §1

The target in assay [7] is SPI1 (Homo sapiens, UniProt P17947 1-270). Particulars: protein: recombinant; tags: N-terminal GST; dsDNA, one strand shown. The essentials:
as §1

Assay [8] deals with SPIB (Homo sapiens, UniProt Q01892 1-262). The note with it: protein: recombinant; tags: N-terminal GST; dsDNA, one strand shown. The method in brief: as §1
Assay [9] addresses T6, ELK3 (Homo sapiens, UniProt P41970 1-407).
T6 sequence: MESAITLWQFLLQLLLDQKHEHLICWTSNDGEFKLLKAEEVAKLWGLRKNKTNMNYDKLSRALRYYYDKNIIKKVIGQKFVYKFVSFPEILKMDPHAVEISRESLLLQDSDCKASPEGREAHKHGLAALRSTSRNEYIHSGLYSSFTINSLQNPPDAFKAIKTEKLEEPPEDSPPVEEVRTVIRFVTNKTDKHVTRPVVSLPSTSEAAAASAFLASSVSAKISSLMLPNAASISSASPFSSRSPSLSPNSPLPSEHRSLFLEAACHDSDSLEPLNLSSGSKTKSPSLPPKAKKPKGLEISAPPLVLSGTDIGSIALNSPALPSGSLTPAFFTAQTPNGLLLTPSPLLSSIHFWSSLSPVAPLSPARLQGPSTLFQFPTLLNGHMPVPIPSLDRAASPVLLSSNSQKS
Particulars: protein: recombinant; tags: N-terminal GST; dsDNA, one strand shown. The method in brief:
as §1

For assay [10], the target named is T7, FEV (Homo sapiens, UniProt Q99581 1-238).
T7 sequence: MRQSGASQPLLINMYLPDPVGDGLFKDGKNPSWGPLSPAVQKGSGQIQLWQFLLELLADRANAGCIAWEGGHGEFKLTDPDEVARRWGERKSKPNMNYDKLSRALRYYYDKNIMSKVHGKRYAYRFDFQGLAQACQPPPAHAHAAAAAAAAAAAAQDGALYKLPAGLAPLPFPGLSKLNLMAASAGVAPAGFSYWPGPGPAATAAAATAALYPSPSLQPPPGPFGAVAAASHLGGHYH
Particulars: protein: recombinant; tags: N-terminal GST; dsDNA, one strand shown. The essentials:
as §1

Assay [11] concerns the target ETV5 (Homo sapiens, UniProt P41161 1-510). The note with it: protein: recombinant; tags: N-terminal GST; dsDNA, one strand shown. The method in brief:
as §1

The target of assay [12] is HSF1 (Homo sapiens, UniProt Q00613 1-529). Particulars: protein: recombinant; tags: N-terminal GST; chain copies: 3; dsDNA, one strand shown. The essentials: as §1
The target of assay [13] is T8, SPIC (Homo sapiens, UniProt Q8N5J4 1-248).
T8 sequence: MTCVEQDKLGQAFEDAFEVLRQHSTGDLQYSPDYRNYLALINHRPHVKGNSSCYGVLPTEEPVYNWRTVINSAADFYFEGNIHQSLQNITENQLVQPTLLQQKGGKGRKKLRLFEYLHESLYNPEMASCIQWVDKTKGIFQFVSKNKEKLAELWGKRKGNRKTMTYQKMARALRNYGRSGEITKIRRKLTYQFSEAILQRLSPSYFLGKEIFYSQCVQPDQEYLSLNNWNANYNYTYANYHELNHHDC
Particulars: protein: recombinant; tags: N-terminal GST; dsDNA, one strand shown. The essentials:
as §1

The target in assay [14] is ELF4 (Homo sapiens, UniProt Q99607 1-663). The note with it: protein: recombinant; tags: N-terminal GST; dsDNA, one strand shown. The method in brief:
as §1

For assay [15], the target named is T9, ELK4 (Homo sapiens, UniProt P28324-2 1-405).
T9 sequence: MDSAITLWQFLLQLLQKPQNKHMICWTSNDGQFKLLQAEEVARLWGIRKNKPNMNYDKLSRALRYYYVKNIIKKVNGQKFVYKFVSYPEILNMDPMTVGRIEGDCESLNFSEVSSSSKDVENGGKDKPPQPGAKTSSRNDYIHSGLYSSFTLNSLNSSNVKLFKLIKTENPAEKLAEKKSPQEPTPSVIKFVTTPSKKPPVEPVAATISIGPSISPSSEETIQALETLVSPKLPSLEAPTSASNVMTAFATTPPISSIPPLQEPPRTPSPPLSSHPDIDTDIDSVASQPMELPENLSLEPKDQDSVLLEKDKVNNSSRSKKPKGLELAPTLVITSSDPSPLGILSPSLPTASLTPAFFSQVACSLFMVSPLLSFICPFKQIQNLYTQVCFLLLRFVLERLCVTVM
Particulars: protein: recombinant; tags: N-terminal GST; dsDNA, one strand shown. The method in brief: as §1

The target of assay [16] is T10, ETV2 (Homo sapiens, UniProt O00321 1-342).
T10 sequence: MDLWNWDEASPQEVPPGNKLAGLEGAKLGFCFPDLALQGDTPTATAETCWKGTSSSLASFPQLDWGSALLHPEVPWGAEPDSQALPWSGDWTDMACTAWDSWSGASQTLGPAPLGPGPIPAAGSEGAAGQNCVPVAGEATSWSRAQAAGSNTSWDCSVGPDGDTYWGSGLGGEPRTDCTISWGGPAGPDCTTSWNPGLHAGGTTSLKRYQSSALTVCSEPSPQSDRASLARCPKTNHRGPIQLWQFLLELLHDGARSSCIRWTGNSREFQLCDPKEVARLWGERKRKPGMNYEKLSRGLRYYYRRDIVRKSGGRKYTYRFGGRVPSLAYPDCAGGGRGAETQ
The note with it: protein: recombinant; tags: N-terminal GST; dsDNA, one strand shown. The method in brief: as §1

The target of assay [17] is T11, ELF3 (Homo sapiens, UniProt P78545 1-371).
T11 sequence: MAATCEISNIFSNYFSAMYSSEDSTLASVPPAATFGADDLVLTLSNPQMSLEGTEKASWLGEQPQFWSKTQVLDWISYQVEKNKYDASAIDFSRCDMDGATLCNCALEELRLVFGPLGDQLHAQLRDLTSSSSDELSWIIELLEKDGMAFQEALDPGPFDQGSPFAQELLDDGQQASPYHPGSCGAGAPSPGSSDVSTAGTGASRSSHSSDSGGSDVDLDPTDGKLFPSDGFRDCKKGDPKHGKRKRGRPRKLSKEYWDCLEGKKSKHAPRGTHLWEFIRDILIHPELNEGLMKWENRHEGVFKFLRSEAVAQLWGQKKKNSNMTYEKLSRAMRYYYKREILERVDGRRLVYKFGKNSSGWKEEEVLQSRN
Particulars: protein: recombinant; tags: N-terminal GST; dsDNA, one strand shown. The method in brief: as §1

Assay [18] addresses CRX (Homo sapiens, UniProt O43186 1-299). The note with it: protein: recombinant; tags: N-terminal GST; dsDNA, one strand shown. The essentials:
as §1

For assay [19], the target named is ETV1 (Homo sapiens, UniProt P50549 1-477). The note with it: protein: recombinant; tags: N-terminal GST; dsDNA, one strand shown. The essentials:
as §1

The text below walks through data of article PMC7862700, “An all-to-all approach to the identification of sequence-specific readers for epigenetic DNA modifications on cytosine”.

ETV1, sequence (P50549 whole entry): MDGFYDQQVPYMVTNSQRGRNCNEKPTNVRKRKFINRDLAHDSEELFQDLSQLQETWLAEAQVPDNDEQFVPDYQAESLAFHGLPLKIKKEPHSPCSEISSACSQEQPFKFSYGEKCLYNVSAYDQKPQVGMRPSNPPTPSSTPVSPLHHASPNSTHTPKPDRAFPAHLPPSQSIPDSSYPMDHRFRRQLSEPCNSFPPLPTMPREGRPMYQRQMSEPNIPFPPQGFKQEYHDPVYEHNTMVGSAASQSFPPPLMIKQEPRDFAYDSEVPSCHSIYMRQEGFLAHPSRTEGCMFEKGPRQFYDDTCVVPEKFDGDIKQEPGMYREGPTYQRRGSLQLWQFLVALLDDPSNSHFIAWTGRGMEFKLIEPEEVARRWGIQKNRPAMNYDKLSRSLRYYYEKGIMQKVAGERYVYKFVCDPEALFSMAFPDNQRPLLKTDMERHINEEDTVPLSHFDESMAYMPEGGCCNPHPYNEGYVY
ELF1, sequence (P32519 whole entry): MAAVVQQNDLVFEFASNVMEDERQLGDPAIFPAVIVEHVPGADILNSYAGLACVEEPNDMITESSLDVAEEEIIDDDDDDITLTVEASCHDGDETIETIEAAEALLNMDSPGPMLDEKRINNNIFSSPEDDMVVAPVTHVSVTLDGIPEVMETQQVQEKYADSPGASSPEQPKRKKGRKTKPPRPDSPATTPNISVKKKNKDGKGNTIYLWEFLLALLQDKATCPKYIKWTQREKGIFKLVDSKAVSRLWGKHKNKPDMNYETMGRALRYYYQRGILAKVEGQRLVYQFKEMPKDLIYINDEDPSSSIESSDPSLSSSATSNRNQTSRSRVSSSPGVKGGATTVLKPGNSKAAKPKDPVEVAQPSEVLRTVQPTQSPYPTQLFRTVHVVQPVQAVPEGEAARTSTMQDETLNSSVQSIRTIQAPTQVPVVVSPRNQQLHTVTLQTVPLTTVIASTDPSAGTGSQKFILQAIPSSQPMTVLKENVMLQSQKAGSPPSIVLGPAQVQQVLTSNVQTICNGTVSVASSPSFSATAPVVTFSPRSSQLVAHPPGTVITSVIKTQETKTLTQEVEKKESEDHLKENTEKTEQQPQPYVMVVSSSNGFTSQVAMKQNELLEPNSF
ELF4, sequence (Q99607 whole entry): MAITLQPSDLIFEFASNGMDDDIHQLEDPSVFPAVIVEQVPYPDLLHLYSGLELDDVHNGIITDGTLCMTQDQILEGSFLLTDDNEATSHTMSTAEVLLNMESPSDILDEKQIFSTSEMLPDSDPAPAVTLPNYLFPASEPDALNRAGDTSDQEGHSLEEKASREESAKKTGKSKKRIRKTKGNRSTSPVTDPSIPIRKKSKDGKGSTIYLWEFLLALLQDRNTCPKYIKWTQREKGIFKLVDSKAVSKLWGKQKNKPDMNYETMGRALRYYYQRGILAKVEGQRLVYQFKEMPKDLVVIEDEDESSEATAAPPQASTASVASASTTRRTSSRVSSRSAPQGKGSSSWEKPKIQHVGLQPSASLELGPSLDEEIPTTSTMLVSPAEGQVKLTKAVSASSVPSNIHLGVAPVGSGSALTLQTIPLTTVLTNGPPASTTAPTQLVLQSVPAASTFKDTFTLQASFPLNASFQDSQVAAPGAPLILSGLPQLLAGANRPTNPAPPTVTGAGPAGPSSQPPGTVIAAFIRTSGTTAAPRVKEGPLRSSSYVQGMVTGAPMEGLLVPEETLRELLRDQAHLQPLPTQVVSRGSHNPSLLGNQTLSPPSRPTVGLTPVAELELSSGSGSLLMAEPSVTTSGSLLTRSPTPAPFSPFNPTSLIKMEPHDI
ETV5, sequence (P41161 whole entry): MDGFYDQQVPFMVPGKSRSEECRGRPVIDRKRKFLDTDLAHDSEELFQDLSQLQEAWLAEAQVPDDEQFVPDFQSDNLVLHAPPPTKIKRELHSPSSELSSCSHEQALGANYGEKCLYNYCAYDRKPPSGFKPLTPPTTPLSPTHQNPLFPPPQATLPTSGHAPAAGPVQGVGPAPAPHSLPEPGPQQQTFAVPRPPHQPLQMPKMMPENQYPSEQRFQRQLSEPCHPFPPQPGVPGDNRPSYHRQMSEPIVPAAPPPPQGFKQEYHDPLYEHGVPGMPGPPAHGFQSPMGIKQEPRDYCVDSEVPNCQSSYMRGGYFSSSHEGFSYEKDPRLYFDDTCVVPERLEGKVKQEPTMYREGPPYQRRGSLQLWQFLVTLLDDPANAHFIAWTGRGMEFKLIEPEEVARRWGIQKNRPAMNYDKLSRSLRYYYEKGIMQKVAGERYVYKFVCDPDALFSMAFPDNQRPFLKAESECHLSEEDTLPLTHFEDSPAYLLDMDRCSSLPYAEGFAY
HSF1, sequence (Q00613 whole entry): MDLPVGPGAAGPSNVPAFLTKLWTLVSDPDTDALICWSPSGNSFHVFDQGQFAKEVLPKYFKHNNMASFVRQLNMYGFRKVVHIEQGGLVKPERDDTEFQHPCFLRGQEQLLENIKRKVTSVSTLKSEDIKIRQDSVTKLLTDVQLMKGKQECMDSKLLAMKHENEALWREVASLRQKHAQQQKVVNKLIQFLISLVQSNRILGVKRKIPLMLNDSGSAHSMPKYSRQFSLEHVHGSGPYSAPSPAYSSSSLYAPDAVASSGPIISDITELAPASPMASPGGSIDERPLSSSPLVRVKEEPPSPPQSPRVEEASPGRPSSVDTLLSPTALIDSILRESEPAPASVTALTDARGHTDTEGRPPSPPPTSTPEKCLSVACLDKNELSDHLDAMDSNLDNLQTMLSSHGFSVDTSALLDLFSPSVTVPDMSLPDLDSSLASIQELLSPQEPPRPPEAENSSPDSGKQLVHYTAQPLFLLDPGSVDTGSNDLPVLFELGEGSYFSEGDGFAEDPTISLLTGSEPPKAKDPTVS
SPIB, sequence (Q01892 whole entry): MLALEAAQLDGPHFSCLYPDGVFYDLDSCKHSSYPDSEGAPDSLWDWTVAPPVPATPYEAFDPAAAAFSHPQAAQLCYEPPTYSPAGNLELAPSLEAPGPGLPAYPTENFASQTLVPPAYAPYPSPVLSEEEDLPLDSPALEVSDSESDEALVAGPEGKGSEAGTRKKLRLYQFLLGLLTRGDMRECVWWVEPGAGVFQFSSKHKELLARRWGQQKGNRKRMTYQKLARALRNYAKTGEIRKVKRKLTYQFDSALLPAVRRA
CRX, sequence (O43186 whole entry): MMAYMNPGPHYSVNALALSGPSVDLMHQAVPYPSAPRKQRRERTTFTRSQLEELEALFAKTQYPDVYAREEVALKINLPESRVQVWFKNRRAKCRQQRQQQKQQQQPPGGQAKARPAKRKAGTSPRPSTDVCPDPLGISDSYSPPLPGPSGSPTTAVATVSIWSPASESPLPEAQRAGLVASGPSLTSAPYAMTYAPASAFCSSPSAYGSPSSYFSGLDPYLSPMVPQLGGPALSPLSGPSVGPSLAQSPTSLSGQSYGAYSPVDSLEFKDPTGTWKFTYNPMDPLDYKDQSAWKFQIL

For AATTTT, the binding signal in assay [1] is 1.24 fold enrichment (6-mer frequency, TF over GST control); in assay [2], 1.26 fold enrichment (6-mer frequency, TF over GST control); in [3], 1.27 fold enrichment (6-mer frequency, TF over GST control); in assay [4] it was 1.21 fold enrichment (6-mer frequency, TF over GST control); in [5], 1.22 fold enrichment (6-mer frequency, TF over GST control); in [6] it was 1.3 fold enrichment (6-mer frequency, TF over GST control). Also, the binding signal in assay [7] was 1.3 fold enrichment (6-mer frequency, TF over GST control); in assay [8] it was 1.26 fold enrichment (6-mer frequency, TF over GST control); in assay [9], 1.19 fold enrichment (6-mer frequency, TF over GST control); in [10], 1.22 fold enrichment (6-mer frequency, TF over GST control); in assay [11], 1.29 fold enrichment (6-mer frequency, TF over GST control); in assay [12], 1.51 fold enrichment (6-mer frequency, TF over GST control). Also, the binding signal in assay [13] is 1.17 fold enrichment (6-mer frequency, TF over GST control); in assay [14], 1.32 fold enrichment (6-mer frequency, TF over GST control); in assay [15], 1.3 fold enrichment (6-mer frequency, TF over GST control); in [16] it was 1.46 fold enrichment (6-mer frequency, TF over GST control); in assay [17] it was 1.41 fold enrichment (6-mer frequency, TF over GST control); in [18] it was 1.29 fold enrichment (6-mer frequency, TF over GST control). In addition, the binding signal in assay [19] was 1.23 fold enrichment (6-mer frequency, TF over GST control).
